# High-throughput results: PubChem BioAssay, National Center for Advancing Translational Sciences (NCATS)
# An excerpt weighted towards active compounds, which were near 8.7% of everything screened.
# HP1b binding inh = inhibitors of HP1-beta chromodomain binding to methylated histone tails | Potency, µM (top dose mostly 114 µM), for inactives: at the top dose activity change, negative = inhibition, actives largely listed as inhibitors | actives 0.56% (n = 390,000) | AID 540317 | AlphaScreen HP1-beta / biotin-H3K9me3 peptide binding | P83916; further: nearly all actives have a fitted effect of over 70% in size
#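 AlphaScreen: HP1-beta (50 nM) preformed 30 min with biotin-H3(1-18)K9me3 peptide (50 nM) in PBS pH 7.4, 0.01% Tween-20. Compound added for 30 min at RT, then streptavidin donor/nickel chelate acceptor beads (10 ug/mL) for 30 min.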
# BAZ2B block = BAZ2B (human) inhibition; AlphaScreen BAZ2B-H3K14Ac peptide displacement; Q9UIF8; Potency, µM (doses to about 114 µM), without a hit: at the top dose activity change, negative = inhibition, hits mostly inhibitors; actives 4.4% (n = 360,000); further: on the % scale 0 is the no-effect control and ±100 the full control effect; nearly all actives have a fitted effect of over 60% in size
#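 Complex of BAZ2B and biotin-H3K14Ac (50 nM apiece) forms over 30 min at RT, then faces library compounds up to 110 uM for another 30 min; AlphaScreen beads added, 20 min dark incubation, luminescence read.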
# JMJD2A Tudor = JMJD2A Tudor domain (human) inhibition; actives 4.4% (n = 390,000); Potency, µM (top dose mostly 114 µM), for the others: top-dose activity change, negative = inhibition, actives largely listed as inhibitors; AlphaScreen JMJD2A-Tudor / H3K4me3 peptide binding; AID 504339; further: on the % scale 0 is the no-effect control and ±100 the full control effect; nearly all actives have a fitted effect of over 50% in size
# Sfp inh = inhibitors of Bacillus subtilis Sfp phosphopantetheinyl transferase; Q9F4F7; Biochemical Sfp PPTase activity, qHTS; actives 3.5% (n = 310,000); Potency, µM, for inactives: largest response in the series, negative = inhibition, usual class: inhibitors;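 further: the enzyme is Sfp with the accession as filed and its product quenches rhodamine fluorescence; 0% = enzyme reaction without inhibitor and -100% = no enzyme wells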
#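 Buffer: 50 mM Hepes-Na pH 7.6, 10 mM MgCl2, 0.01% Nonidet P-40, 0.01% BSA. Enzyme 15 nM, pre-exposed to compound 15 min; substrates then added and fluorescence change tracked over 30 min.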
# G9a block = blocks human histone lysine methyltransferase G9a. Q96KQ7. Potency, µM (series often up to 102 µM), inactives show at the highest dose activity, negative = inhibition, most hits filed as inhibitors. G9a H3K9 monomethylation, AlphaScreen, 2 h. actives 8.8% (n = 350,000); further: on the % scale 0 is the no-effect control and ±100 the full control effect; nearly all actives have a fitted effect of over 75% in size
#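 AlphaScreen detection with an anti-monomethyl H3K9 antibody quantified product after a 2 h room-temperature reaction containing 500 nM biotinylated H3K9 peptide, 20 µM SAM and 20 nM enzyme, which had been preincubated 15 min with compound.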
# 12-LOX inh = blocks human arachidonate 12S-lipoxygenase | P18054 | purified 12hLO, xylenol orange hydroperoxide absorbance | Potency, µM (doses to about 108 µM), for inactives: top-dose activity change, negative = inhibition, hits mostly inhibitors | actives 1.1% (n = 580,000) | AID 1671190; further: on the % scale 0 is the no-effect control and ±100 the full control effect
# Target sequence (P18054 whole entry, looked up): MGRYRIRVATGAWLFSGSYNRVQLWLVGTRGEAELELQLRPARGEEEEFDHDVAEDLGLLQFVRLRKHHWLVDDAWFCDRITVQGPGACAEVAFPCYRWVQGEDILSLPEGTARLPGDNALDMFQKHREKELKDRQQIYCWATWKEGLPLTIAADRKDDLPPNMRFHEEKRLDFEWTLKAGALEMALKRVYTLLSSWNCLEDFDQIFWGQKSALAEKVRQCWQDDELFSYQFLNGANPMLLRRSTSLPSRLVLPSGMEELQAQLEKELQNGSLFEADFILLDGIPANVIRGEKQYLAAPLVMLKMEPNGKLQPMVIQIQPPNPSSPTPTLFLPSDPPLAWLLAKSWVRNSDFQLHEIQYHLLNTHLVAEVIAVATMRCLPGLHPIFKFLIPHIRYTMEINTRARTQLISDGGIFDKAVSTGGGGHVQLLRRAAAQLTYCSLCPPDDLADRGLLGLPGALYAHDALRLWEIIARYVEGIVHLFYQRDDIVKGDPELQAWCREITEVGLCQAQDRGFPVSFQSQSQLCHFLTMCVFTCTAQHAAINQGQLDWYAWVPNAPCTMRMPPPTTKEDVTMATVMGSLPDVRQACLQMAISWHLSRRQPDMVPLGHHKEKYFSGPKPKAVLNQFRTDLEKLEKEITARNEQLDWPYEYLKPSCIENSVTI
#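 Purified human 12hLO (150 nM final) in 25 mM Hepes, 0.01% Triton X-100, pH 7.0 was preincubated 15 min at room temperature with compound. Then 40 uM arachidonic acid was added, 30 min. Hydroperoxide was read by Fe-XO absorbance ratio 573/405 nm.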
# An asterisk follows results filed as active; u = inconclusive; x = no result given; [ ] = dose if it differs, or a comment. The call rests on the fitted dose curve; in most records, active means well fitted curve in the direction sought with a large enough effect; inconclusive means small, poorly fitted or top-dose-only effect, or another doubt; inactive means no such curve, though single readings can be large; an effect the other way counts as inactive or inconclusive. Potency means the concentration at half of the fitted maximal effect.
SMILES,HP1b binding inh,BAZ2B block,JMJD2A Tudor,Sfp inh,G9a block,12-LOX inh
FC(F)c1nc2ccccc2[nH]1,23%,40µM*,-8%,u,x,-33%
O=C(NN1C(=O)/C(=C/c2ccc(O)cc2)SC1=S)c1ccccc1O,u,40µM*,50µM*,-7%,u,-15%
Cc1ccc(C)c(NC(=O)CN(C)C(=O)Cc2coc3cc(C)c(C)cc23)c1,-15%,9%,-12%,x,-39%,x
Cc1cccc(NC(=O)c2ncoc2-c2cccc(Cl)c2)c1C,x,x,x,x,x,-1%
CCC1CCCCN1C(=O)COc1cc(=O)n(C)c2ccccc12 (stereo unspecified),39%,-5%,2%,17%,-17%,1%
Cc1ccc(C(=O)NCc2nnc3cc(-c4nc(C(C)C)no4)ccn23)cc1F,x,x,x,x,x,21%
Cc1cccc(NC(=S)NCCO)c1C,31%,2%,-3%,-5%,15%[59 µM],-17%
O=C(c1ccncc1)N1CCCCC1c1nc(CCOc2ccc(F)cc2)no1 (stereo unspecified),x,x,x,x,x,44%
Cc1oc(-c2ccccc2)nc1C(=O)OCC(=O)NC(C)C(C)C (stereo unspecified),x,x,x,x,x,4%
CCOc1ccccc1N=NC1C(=O)N(C(N)=S)N=C1C (stereo unspecified),-3%,7%,-4%,-25%,50µM*,-1%
COc1ccc(OC)c(NC(=O)c2c(NC(=O)c3ccco3)sc3c2CCC3)c1,x,8%,x,-1%,-26%[12.7 µM],x
CCOc1ccc(/C(C)=N/N2C(=O)C(CC(=O)Nc3ccc(OC)cc3[N+](=O)[O-])SC2=Nc2cccc(C)c2C)cc1 (stereo unspecified),9%,-38%,-29%,-9%,35µM*,-11%
COc1cc(OC)c(OC)cc1/C=C1\Oc2cc(OS(C)(=O)=O)ccc2C1=O,-4%,-35%,u,-4%,40µM*,10%
Cc1ccc(-n2c(C3CCN(C(=O)c4cccc(C)c4)CC3)n[nH]c2=O)cc1,x,x,x,x,x,2%
CN(CCC#N)C(=O)COC(=O)c1c2c(nc3ccccc13)/C(=C/c1ccco1)CC2,u,45µM*,89µM*,-75%,22µM*,u
COc1ccc(CNc2ncc(-c3ccccc3)n2C)c(OC)c1OC,u,50µM*,20µM*,-29%,7.1µM*,2µM*
Oc1c(Cl)c(Cl)c2ncccc2c1Cl,u,x,u,x,x,-27%
COc1ccc(NS(=O)(=O)c2ccc(OC)c3ccccc23)cn1,u,7%,79µM*,-15%,-37%,11%
COCCCn1c(CN(C)CCc2ccccc2)cnc1S(=O)(=O)C1CCCC1,x,x,x,x,x,6%
COc1ccccc1C(C)NC(=O)CN1CCN(c2ccc([N+](=O)[O-])c3cnccc23)CC1 (stereo unspecified),x,x,x,x,x,11µM*
N=c1c2c(-c3ccccc3)c(-c3ccccc3)n(Cc3ccco3)c2ncn1Cc1ccccc1,14%,45µM*,-18%,22µM*,-9%[12.7 µM],33%
Cc1cc(C)c(NC(=S)NC(=O)c2ccc(-c3ccccc3)cc2)c(C)c1,u,-38%,-29%,13%,u,22µM*
Cc1ccc(S(=O)(=O)Nc2nc(C)c(C(=O)Nc3ccccc3)s2)cc1,29%,-27%,-8%,26%,u,u
Cc1ccccc1CN(C)C(=O)CCc1nc2ccccc2s1,x,x,x,x,x,4%
O=C(CCl)N(Cc1cc(=O)[nH]c2ccccc12)c1ccccc1,6%,-4%,-29%,-25%,40µM*,u
SMILES,HP1b binding inh,BAZ2B block,JMJD2A Tudor,Sfp inh,G9a block,12-LOX inh
NC(=O)CSc1nnc(NC(=O)C2CC(=O)N(c3ccc(F)cc3)C2)s1 (stereo unspecified),19%,u,-22%,u,x,u
Cc1ccc2nc(-c3ccc(NC(=O)CNC4CC4)cc3)sc2c1,-20%,45µM*,u,-30%,7.1µM*,-16%
COc1cc(CNCCN2CCOCC2)ccc1OCc1ccc(Cl)cc1Cl,18%,u,-20%,-5%,x,u
O=C(CCc1ccccc1)Nc1ccc(N2CCOCC2)cc1,15%,0%,-26%,10%,u,u
O=C(Cn1cnc([N+](=O)[O-])n1)N/N=C/c1cccc2ccccc12,0%,-2%,-20%,6%,45µM*,5%
COC(=O)c1cc(OC(C)C)ccc1NC(=O)[C@@]1(Sc2ccc(OC)cc2)CC(=O)N[C@@H]1c1ccc(OC)cc1,x,x,x,x,x,3%
O=c1c(-c2ccccc2)nnc2sc(-c3cccc(F)c3)nn12,x,x,x,x,x,-5%
CCNC(=O)N1CC[C@@H](CC(=O)O)[C@@H](CC2=NCCc3ccc(C)cc32)C1,x,x,x,x,x,10%[176 µM]
Cc1ccc(S(N)(=O)=O)cc1,39%,2%,-8%,x,8%[0.501 µM],-1%
Cc1cccc(C)c1-n1nnnc1C(C)(C)Nc1ccc2c(c1)OCCO2,x,x,x,x,x,-14%
COc1ccc(C(c2nnnn2C2CCCC2)N2CCN(C(=O)c3ccco3)CC2)cc1OC (stereo unspecified),29%[57 µM],u,u,2%,u,u
O=C(Oc1ccc(C(=S)N2CCCCC2)cc1)c1ccccc1,u,-16%,-21%,22µM*,35µM*,-17%
C=CCN(Cc1nc(-c2ccccc2)no1)Cc1nccn1C,x,x,x,x,x,27%
COc1ccc(N2CCN(C(=O)CSc3c4c(nc5ccc(Cl)cc35)CCCC4)CC2)cc1,-27%,x,22µM*,x,11µM*,5%
O=C(NC(=S)Nc1ccc(CN2CCOCC2)cc1)c1ccc(-c2ccc(Br)cc2)o1,18%,-5%,-22%,-5%,x,x
CC1=C(CC(=O)c2ccccc2)C(=O)c2ccccc2C1=O,u,22µM*,35µM*,-20%,32µM*,-23%
CCN(CC)c1ccc(NC(=O)CCc2c(C)nc3ncnn3c2C)c(C)c1,15%,-17%,-17%,x,18µM*,-13%
Cc1ccc(Nc2nnc(SCC(=O)NC(Cc3c[nH]c4ccccc34)C(=O)O)s2)cc1 (stereo unspecified),1%,50µM*,-23%,-13%,13µM*,u
